Assay results taken from PubChem BioAssay (NCI).
About 79,000 compounds went through this panel and 15% of them were active in at least one assay; those are over-represented in the sample as a whole. Active and inactive are the calls of the source. No stated cut-off is given here; in the data, active means growth inhibition above about 70%; inactive means the rest.

Columns and labels:
[1] = NCI Yeast Anticancer Drug Screen. Data for the rad50 strain (AID 155);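 further: 0% = growth of vehicle-only cultures of the same strain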; settings: S. cerevisiae rad50 strain growth inhibition; at 50.0 µM; active compounds read high
Method in brief: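 Compounds were tested on a yeast strain with an engineered DNA damage repair alteration; the reported value is growth inhibition normalised to vehicle treatment.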

[2] = NCI Yeast Anticancer Drug Screen. Data for the mec2-1 strain (AID 157); settings: S. cerevisiae mec2-1 strain, at 50.0 µM, active compounds read high
Method in brief: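 Mutant yeast (mec2-1) grown with compound; growth inhibition relative to vehicle control reported.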

[3] = NCI Yeast Anticancer Drug Screen. Data for the sgs1 mgt1 strain (AID 161);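 further: 0% = growth of cultures given vehicle only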; settings: S. cerevisiae sgs1 mgt1 strain, at 50.0 µM, active compounds read high
Method in brief: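 This yeast growth screen uses a strain with defined DNA-repair lesions; compound-treated growth is compared with vehicle-treated growth.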

[4] = NCI Yeast Anticancer Drug Screen. Data for the cln2 rad14 strain (AID 165);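 further: 0% = growth equal to vehicle treated cultures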; settings: S. cerevisiae cln2 rad14 strain, at 50.0 µM, active compounds read high
Method in brief: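 Readout is yeast growth inhibition versus vehicle-treated controls, using a strain with cln2 and rad14 alterations exposed to compound.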

[5] = NCI Yeast Anticancer Drug Screen. Data for the bub3 strain (AID 167); settings: S. cerevisiae bub3 mutant strain, at 50.0 µM, active compounds read high
Method in brief: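 Growth of a checkpoint-deficient yeast mutant is measured after compound exposure. Values represent inhibition relative to vehicle.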

[6] = NCI Yeast Anticancer Drug Screen. Data for the mlh1 rad18 strain (AID 175); settings: S. cerevisiae mlh1 rad18 strain growth inhibition; at 50.0 µM; active compounds read high
Method in brief: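 Genetically defined yeast (DNA repair-deficient) exposed to compounds; growth inhibition determined relative to vehicle.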

Measured: growth inhibition

NC(N)=Nc1ccc(CC(N)C(=O)O)cc1 (stereo not drawn)
inactive: [1] -0.5% | [2] -18.8% | [3] -13.4% | [4] 15.2% | [5] -3.8% | [6] -25.6%

CC(=O)C(/C=N/C(N)=O)=C(/C)O
inactive: [1] 5.4% | [2] -7.5% | [3] 3.75% | [4] 2.75% | [5] -2.3% | [6] 2.55%

COC(=O)C(/C(=N/NC(N)=O)C(=O)Nc1ccc(C)cc1)c1nc2ccc([N+](=O)[O-])cc2[nH]c1=O (stereo not drawn)
inactive: [1] 22.1% | [2] 26.3% | [3] 0.45% | [4] -48.4% | [5] -11% | [6] 42.8%

COc1c(OC)c(OC)c2c(c1OC)c(=O)c1ccccc1n2C
inactive: [1] 12.6% | [2] 22.9% | [3] 30.8% | [4] 18.8% | [5] 14.4% | [6] -42.2%

N#Cc1n[nH]n(-c2ccccc2)c1=O
inactive: [1] -26.3% | [2] -10.8% | [3] 17.3% | [4] -11.7% | [5] -21% | [6] -13.7%

CCOc1cc2c(cc1O)/C(=N/NS(=O)(=O)c1ccc(C)cc1)C[C@@H]1[C@@H]2CC[C@]2(C)[C@@H](O)CC[C@@H]12
inactive: [1] 33.9% | [2] 26.9% | [3] 4.05% | [4] 35.4% | [5] 14.1% | [6] 4.4%

O=C1c2ccccc2-c2c1c1ccccc1c(=O)n2CCO
inactive: [2] 43.7% | [3] 60.4% | [4] 60.6% | [5] 51.9% | [6] 62.8%
active: [1] 76.8%

COC(=O)C1=CO[C@@H](OC2OC(CO)C(O)C(O)C2O)[C@H]2[C@@H](C)[C@@H](O)[C@@H](O)[C@@H]12 (stereo partly drawn)
inactive: [1] -5.15% | [2] -10.1% | [3] -0.75% | [4] 2.4% | [5] -5.9% | [6] -57.7%

COC(=O)/C=C\C(C#N)(C#N)N=Cc1ccsc1
inactive: [1] 67.9% | [4] 29.6%
active: [2] 75.5% | [3] 79.8% | [5] 74% | [6] 87.6%

CC(=N/N=C/c1ccccn1)/C(C)=N/N=C(C)/C(C)=N/N=C(C)/C(C)=N/N=C(C)/C(C)=N\N=C\c1ccccn1
inactive: [1] 24.1% | [2] 21.9% | [3] 4.05% | [4] 16.7% | [5] 8.15% | [6] -21.6%

C[N+](C)(CCNC(=O)c1cccc2cc3ccccc3nc12)Cc1ccc([N+](=O)[O-])s1
inactive: [1] -13.4% | [2] -37.2% | [3] -12.7% | [4] 4.1% | [5] -40% | [6] -36.7%

COc1ccc(C)cc1NC(=S)C#N
inactive: [1] 12.6% | [2] -1.2% | [3] -0.15% | [4] -18.6% | [5] 1.3% | [6] -44.9%

CC(C)O/N=C/c1cc(NC(=S)OC(C)C)ccc1Cl
inactive: [1] 2.35% | [2] -8.75% | [3] 11.1% | [4] -4.8% | [5] -10.9% | [6] -57.5%

N/N=C(\C(=O)Nc1ccc([N+](=O)[O-])cc1)C(C1=Nc2cc([N+](=O)[O-])ccc2NC1)[N+](=O)[O-] (stereo not drawn)
inactive: [1] 34.7% | [2] 11.7% | [3] 12.8% | [4] -41.5% | [5] 5% | [6] 16.9%

Cc1coc2c1C(OC(=O)C(C)C)C1(C)C(C)CCC(O)C1C2=O (stereo not drawn)
inactive: [1] 9.2% | [2] -6.4% | [3] 31.5% | [4] 10.7% | [5] -1.3% | [6] -37.1%

COC(=O)C(Cc1nc2ccccc2[nH]c1=O)C(=O)C(=O)Nc1cc(C(F)(F)F)ccc1Cl (stereo not drawn)
inactive: [1] 5.3% | [2] -18.5% | [3] 19.4% | [4] 4.65% | [5] 2.4% | [6] 11.4%

CCC(c1ccc(N(C)C)cc1)C1NC(=S)NC1=O (stereo not drawn)
inactive: [1] -4.2% | [2] -27.8% | [3] -17.6% | [4] 0.85% | [5] 11.8% | [6] -9.55%

CCC/C(Cl)=N/OC(=O)Nc1cccc(F)c1
inactive: [1] -2.75% | [2] -6.9% | [4] 16.6% | [5] 45% | [6] 41.5%
active: [3] 90.8%
